Reference: PubChem BioAssay (NCATS)
Results filed as inconclusive are left out. The call rests on the fitted dose curve; in most records, active means well fitted inhibition curve with a large enough effect; inconclusive means small, poorly fitted or top-dose-only effect; inactive means no such curve, though single readings can be large or run the other way.

Assay: Primary qHTS for small molecule stabilizers of the endoplasmic reticulum resident proteome: Secreted ER Calcium Modulated Protein (SERCaMP) assay (AID 1508630)
Conditions: SH-SY5Y GLuc-SERCaMP (Gaussia luciferase released on ER calcium loss) secretion, thapsigargin, luminescence; series mostly up to 38.4 µM; activity change, negative = inhibition: at the top concentration
Procedure, shortened: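 The SH-SY5Y reporter protocol was run at 3 concentrations up to 38.3 uM (primary) or 11 concentrations (follow-up): 16 h compound, 100 nM thapsigargin for 4 h, then extracellular luciferase luminescence.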
On the % scale 0 is the no-effect control and ±100 the full control effect.

Activity change, negative = inhibition, inactive:
COc1cc2c(cc1OC)OC(C)(C)C=C2 7.84%
CC1=C(C(N)=O)N2C(=O)[C@@H](NC(=O)Cc3ccccc3)C2SC1 (stereo not given in full) 7.66%
CCCCN(CC)CCOc1cccc2ccccc12 242%
CC1=CC[C@@]2(CO)COC(c3ccccc3O)C1C2 (stereo not given in full) 16.1%
COc1ccc(C(=O)OC2CC3CC[C@H](C2)N3C(C)=O)cc1OC (stereo not given in full) 5.69%
O=C1CCCC2[C@@H]3CCC[N@+]4([O-])CCC[C@H](CN12)C34 (stereo not given in full) -12.8%
O=C(O)c1ccccc1-c1oc2cc(O)ccc2c(=O)c1Oc1ccccc1 11%
CC12CC[C@@](C(=O)O)(C(=O)C1=O)C2(C)C -12.3%
C[C@@H](CN(C)C[C@H]1C(=O)O[C@@H]2C[C@@]3(C)CCC[C@]4(CO4)C3CC21)[C@H](O)c1ccccc1 (stereo not given in full) -14.7%
CCCCCCCCCCCCCCCC(=O)C1=C(O)C(CO)OC1=O (stereo not given) -2.77%
COc1ccc([C@H]2O[C@@H](c3ccc(OC)c(OC)c3)[C@H](C)[C@@H]2C)cc1OC -15%
COc1c(C=O)c(=O)[nH]c2c(OC)cccc12 -1.92%
Cc1cc(O)c(C)c2c1CC[C@H]1[C@H](C)C(=O)O[C@H]21 -9.68%
O=C(O)C1CC[C@@](C(=O)O)(c2ccccc2)c2ccccc21 (stereo not given in full) -18.4%
Cn1c(=O)c(-c2ccccc2)c(O)c2ccccc21 -26.6%
COc1cc(C/C=C\c2ccccc2)c(OC)cc1O -4.11%
O=C1CC(c2ccc(O[C@@H]3OC(CO)[C@@H](O)C(O)C3O)cc2)Oc2cc(O)ccc21 (stereo not given in full) -12.8%
CCOC(=O)c1ncc2[nH]c3cccc(OC(C)C)c3c2c1C -18.8%
C=C1C[C@H](OC(=O)C(C)(O)CCl)C2C(=C)C(=O)O[C@@H]2C2C1C[C@H](O)[C@]2(O)CCl (stereo not given in full) 123%
COc1cc(/C=C/C(=O)c2c(O)cc(C)oc2=O)ccc1O 20.1%
CC1=CC(=O)C2=C(C)C[C@H](OC(=O)Cc3ccccc3)C3[C@H](OC(=O)[C@H]3C)C12 (stereo not given in full) -23.7%
O=C(O)C[C@@H]1NC(=O)[C@H](Cc2ccccc2)NC1=O 5.11%
COC(C)C(C(=O)OCC1=CCN2CC[C@H](O)[C@@H]12)C(C)C (stereo not given in full) -14%
COc1cc2oc(=O)c3c4c(cc5ccc(c1CCN(C)C)c2c53)OCO4 4.89%
COC(=O)[C@H]1Cc2c([nH]c3ccccc23)CN1C(=O)COc1ccc2c(C)cc(=O)oc2c1 26.7%
O=CN1CCc2c([nH]c3ccccc23)C1c1cccc2cccnc12 (stereo not given) -6.11%
C=C(C(=O)O)[C@@H]1CC[C@@]2(C)CCC[C@](C)(O)[C@@H]2C1 12.8%
O=c1ccc2ccc(O[C@@H]3O[C@H](CO)[C@@H](O)[C@H](O)[C@H]3O)c(O)c2o1 -7.86%
COc1c2c(cc3c1C(c1c(O)c4ccccc4oc1=O)N(C)CC3)OCO2 (stereo not given) -10.8%
COC(=O)C1C(=O)C(C(=O)/C=C/c2ccco2)C(=O)CC1(C)C (stereo not given) -12.6%
C[C@@H](C1[C@@H](O)CC2C3C=CC4C[C@@H](O)CC[C@]4(C)[C@H]3CC[C@@]21C)[C@@H]1CCCCN1 (stereo not given in full) -29.1%
CC1=CC2C(C)(C)CC(=O)C[C@]2(C)CC1COc1ccc2c(c1)CC(=O)C=C2 (stereo not given in full) 8.67%
COc1cc2c(cc1OC)C1CCC3=C([C@H](C)OC3=O)N1CC2 (stereo not given in full) -6.63%
C[C@@H]1Oc2ccccc2C=C1/C=C/C(=O)O -12.7%
COc1cc2c(cc1OC)C(c1c[nH]c3ccccc13)NCC2 (stereo not given) -29.2%
O=c1[nH]c(-c2ccccc2O)nc2ccccc12 2.27%
O=C(O)C1Cc2c([nH]c3ccccc23)C(c2coc3ccccc3c2=O)N1 (stereo not given) 4.26%
CN(C)C(=O)OC1=C(c2ccccc2)Sc2ccccc2-n2cccc21 8.35%
COc1c2c(cc3c1C(CC(O)C(C)C)N(C)CC3)OCO2 (stereo not given) 2.54%
CC1=CC(=O)CC(C)(C)C1(O)/C=C/C(C)=C/C(=O)O (stereo not given) 0.818%
